Screening data from PubChem.
MARV entry inh – inhibitors of Marburg virus binding or cell entry; Marburg virus pseudotyped entry inhibition, cell reporter; 1.8% of 300,000 active; AID 540276; Potency, µM (doses to about 37.8 µM), inactives show at the highest dose activity change, negative = inhibition, actives largely listed as inhibitors; calls by dose curve; tested in HEK293 cells; further: potency means the concentration at half of the fitted maximal effect; on the % scale 0 is the no-effect control and ±100 the full control effect
FMDV antiviral – foot and mouth disease virus antiviral activity. Potency, µM (top dose mostly 57.9 µM), inactives show at the top dose activity change, negative = inhibition, usual class: inhibitors. FMDV antiviral cell-based qHTS. 1.2% of 410,000 active; calls by dose curve; tested in HEK293T cells; further: read-out not given here; potency means the concentration at half of the fitted maximal effect; on the % scale 0 is the no-effect control and ±100 the full control effect; nearly all actives have a fitted effect of over 45% in size
LASV entry inh – inhibitors of Lassa virus binding or cell entry; AID 540256; Potency, µM (series often up to 37.9 µM), for the others: at the top dose activity change, negative = inhibition, hits mostly inhibitors; 1.2% of 300,000 active; Lassa virus pseudotype entry inhibition, cell reporter; calls by dose curve; tested in HEK293 cells; further: potency means the concentration at half of the fitted maximal effect; on the % scale 0 is the no-effect control and ±100 the full control effect; nearly all actives have a fitted effect of over 50% in size
HCV inh – HCV inhibition; Huh7.5.1 HCVcc-Cre infection, luciferase reporter, 44 h; 3.4% of 340,000 active; AID 651820; Potency, µM (top dose mostly 41.8 µM), for inactives: at the highest dose activity change, negative = inhibition, hits mostly inhibitors; active means well fitted inhibition curve with a large enough effect; inconclusive means small, poorly fitted or top-dose-only effect, or another doubt; inactive means no such curve, though single readings can be large or run the other way; further: potency means the concentration at half of the fitted maximal effect; on the % scale 0 is the no-effect control and ±100 the full control effect
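Reporter virus HCVcc-Cre (~0.5 moi) infects cells exposed to compound; seeding density 1,000 cells/well with 4 h settling beforehand. Luminescence, 15 sec read, taken 44 h post-infection following a 15 min RT substrate incubation.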
Shiga toxin inh – blocks Shiga toxin action in Vero cells. inhibition, % at 38.7 µM. Vero cells, Shiga toxin protein synthesis inhibition reporter. 9.2% of 290,000 active. AID 2315; in the data active means inhibition mostly above about 28%, no sharp cut-off; inactive means mostly below about 43%; further: 0% is about no effect
Cycloheximide cs – affects cycloheximide protein synthesis inhibition readout, counter-screen; 12% of 300,000 active; max response, %; cell reporter, cycloheximide protein synthesis inhibition counterscreen; AID 2314; in the data active means max response mostly above about 13%, no sharp cut-off; inactive means mostly below about 14%; further: read at 38.3 µM for the half of the compounds with a filed dose; 0% is about no effect
Starred values were filed as active, the others as inactive; ? = inconclusive; · = not tested or not shown; [ ] = another dose, or the depositor's remark. Shown are actives, neighbours in structure and some others; about 13% of the full set was active somewhere.

SMILES	MARV entry inh	FMDV antiviral	LASV entry inh	HCV inh	Shiga toxin inh	Cycloheximide cs
CCOc1cc(N(CC)CC)ccc1/C=C(/C#N)c1nc2ccccc2[nH]1	13µM*	-24%	-15%	2.5µM*	82*	27*
COc1cc(NC(=O)C2CC(c3cccc(Br)c3)=NO2)cc(OC)c1OC (stereo not given)	?	-19%	?	-21%	4	3
O=C(Nc1ccc2c(c1)OCCO2)c1cccc(S(=O)(=O)N2CCCCC2)c1	9%	-8%	-37%[14.3 µM]	·	84*	20*
COc1cccc(-c2nnc(SCc3ccccn3)n2C)c1	24%[46.1 µM]	72%	?	1%	75	17*
COc1ccc2oc(C(=O)N3CCN(S(=O)(=O)c4cccc([N+](=O)[O-])c4)CC3)c(C)c2c1	?	-29%	-1%[46.1 µM]	4%	5	-2
Cc1cc2nnc(SCC(=O)NC3CCCCC3)n2c(N)n1	-3%[46.1 µM]	31%	6%[46.1 µM]	0%	23	-7
O=c1[nH]c(Cc2ccccn2)nc2scc(-c3ccc(Cl)cc3)c12	-3%[46.1 µM]	-28%	7%[46.1 µM]	?	21	10
O=C(CCN1C(=O)S/C(=C\c2cccs2)C1=O)NC1=NCCS1	-28%	-9%	-2%	8%	32	17*
NNC(=O)c1ccc(COc2ccc3c(c2)CCC3)o1	?	0%	-25%	0%	39	16
O=c1c2c3nc4ccccc4nc3n(/N=C/c3ccccn3)c2ncn1-c1ccccc1	5.6µM*	?	?	-85%	-12	1
COc1ccccc1N1CCN(CCN2C(=O)C3CCCN3C2=O)CC1 (stereo not given)	-1%	-13%	3%	9%	·	-2
Clc1nc(Nc2ccccc2)nc(Nc2ccccc2)n1	?	-5%	6%	-28%	22	25*
CC(C)CN1C(=O)c2ccc(NC(=O)c3cccs3)cc2C1=O	?	11%	33%[14.3 µM]	?	193*	40*
COc1ccc(/C=N/NC(=O)c2ccccc2O)cc1CSc1ccccn1	6%	14%	7%	-11%	82	9
CC(=O)Oc1ccc2cc(-c3nc4ccccc4n3C)c(=O)oc2c1	3%	·	22%	15%	75*	32
O=C(Nc1ccc(NC(=O)c2ccco2)nc1)c1cccnc1	?	-7%	?	12%	54*	21
CCOC(=O)c1sc(NC(=O)c2cc(-c3ccccc3C)nc3ccccc23)c(C#N)c1C	?	?	11µM*	7.1µM*	5	4
O=C(Cc1ccccc1)NNC(=O)c1ccc(Br)o1	·	-10%	·	8%	2	-2
C/C(=N\Nc1ccc([N+](=O)[O-])cc1)c1ccc(C#N)cc1	?	-2%	-19%	6%	10	-5
COc1cc(C=NNc2nc3c([nH]2)c(=O)n(C)c(=O)n3C)ccc1O	-5%[46.1 µM]	-18%	10%[46.1 µM]	1%	·	·
COc1ccccc1-c1noc(-c2ccccc2C(=O)NCc2ccco2)n1	?	0%	-12%[46.1 µM]	0%	30	14*
CN1/C(=C\C(=O)CSc2nnc(N)s2)C(C)(C)c2ccccc21	?	?	?	-8%	11	1
COc1cccc(/C=N/NC(=O)c2ccccc2NC(=O)c2ccco2)c1OC	·	0%	·	-13%	38	12
COc1ccc2c(C#N)c3ccccn3c2c1	·	20%	·	3.2µM*	-12	0
COc1ccc(-c2c(NC(=O)c3ccco3)n(C)c3ccccc3c2=O)cc1	?	8%	4%	10%	10	0
SMILES	MARV entry inh	FMDV antiviral	LASV entry inh	HCV inh	Shiga toxin inh	Cycloheximide cs
O=C(O)c1ccc(-n2cccn2)c([N+](=O)[O-])c1	?	-13%	?	13%	-10	-4
COCCn1c(C)cc(C(=O)CSc2nc3nc(C)cc(C)n3n2)c1C	7%	-23%	?	0%	8	-3
Cc1nnc(Nc2ccc3c(c2)ncn3C)c2ccccc12	1%	21%	1%	?	22	4
COCCCNc1nc(NCc2cccc(Cl)c2)c2cnn(C)c2n1	·	?	-9%[46.1 µM]	·	·	·
Cn1c(=O)c2c(SCC(=O)Nc3ccc(F)cc3F)nc(C3CCCC3)nc2n(C)c1=O	·	?	2%[46.1 µM]	·	·	·
S=C(Nc1ccc2cn[nH]c2c1)Nc1ccc(Cl)cc1Cl	·	11%	·	0%	47	18*
CC1CCN(S(=O)(=O)c2ccc(C(=O)Nc3sc4c(c3C(N)=O)CC(C)(C)NC4(C)C)cc2)CC1	·	8%	-25%[46.1 µM]	·	·	·
CC(C)(C)C(=O)CC(=O)Nc1ccc(Cl)c(N)c1	?	·	0%	6%	167*	47*
COc1ccc(NC(=O)CCOc2ccccc2F)cc1S(=O)(=O)N1CCCCC1	?	?	?	13µM*	·	·
CCc1ccc(/C=N/N2CCN(c3ccccn3)CC2)cc1	·	54%	·	-1%	68*	37*
Nc1c(C(=O)Nc2ccccc2Cl)nnn1-c1ccc2c(c1)OCCO2	7%	10%	-7%	?	65*	33*
CCn1c(NC(=O)C2CCCCC2)nc2ccccc21	12%	19%	-21%	?	36*	26*
CC(C)C(C(=O)Nc1ccccc1F)N1C(=O)c2ccccc2C1=O (stereo not given)	?	-6%	10%[46.1 µM]	21%	·	·
CC(C)c1cccc(C(C)C)c1NC(=O)Cn1c(=O)cnc2ccccc21	15%	-13%	0%	?	-14	-1
Cc1ccc(NC(=O)c2cc(=O)[nH]c3ccccc23)cc1	·	-12%	·	16%	-7	-4
COc1ccccc1NC(=O)CN1CCN(CC(=O)Nc2ccc(S(N)(=O)=O)cc2)CC1	·	?	·	-25%	-2	-3
COc1ccc(C(=O)C2CCCN(Cc3ccon3)C2)cc1OC (stereo not given)	2%[46.1 µM]	3%	?	10%	47	57*
C/C(=C\C(=O)O)C(=O)Nc1nccs1	-3%	-8%	0%	16%	-6	-3
O=C(N/N=C/C=C/c1ccccc1)c1cnccn1	6%	21%	0%	19%	30	13*
Cc1oc(/N=C/c2ccc(O)cc2O)c(C#N)c1C	8%	0%	13%	-27%	117*	37*
O=C(Nc1ccc2c(c1)OCCO2)C(c1cc2ccccc2o1)N1CCC(Cc2ccccc2)CC1 (stereo not given)	·	31%	·	·	·	·
CS(=O)(=O)c1cccc(C(=O)Nc2cccc(-c3nc4ccccc4[nH]3)c2)c1	0%[46.1 µM]	11%	?	-18%	17	2
N#CNC(=Nc1ccccc1)SCc1ccc(C(=O)O)cc1	-1%[46.1 µM]	-9%	-22%	13%	-12	1
COc1ccccc1C(=O)C(=O)c1ccccc1OC	-14%[46.1 µM]	14%	-2%[46.1 µM]	13%	·	·
COC(=O)c1ccc(COc2ccccc2/C=N/NC(=O)c2cccnc2)cc1	?	8%	-24%[46.1 µM]	6%	25	28*
CCOc1ccc(NC(=O)c2cnsn2)cc1	8.9µM*	-16%	?	4%	55*	30*
